Measured values reported in PubChem BioAssay (Tox21).
“And” between values parts separate entries of the source, which are not always exact repeats. Equal entries are not always repeated. Results filed as inconclusive are left out. Where a call stands in place of a potency, no number is given. The source made the active and inactive calls. The call rests on the fitted dose curve.

Molecular target: Beta-2 adrenergic receptor (Homo sapiens) (UniProt P07550)
Test: Adrenergic beta2 receptor (ADRB2) small molecule antagonists, cell-based qHTS assay (AID 1963592); further: nearly all actives have a fitted effect of over 50% in size; further: potency means the concentration at half of the fitted maximal effect
Details: CHO-ADRB2 cells, isoproterenol-stimulated cAMP HTRF ratio, 0.5 h; series mostly up to 92.4 µM
How it was run: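 Cells (CHO, stable ADRB2 overexpression) incubated 18-20hr at 37C; compounds added from DMSO; agonist mix (1nM isoproterenol, 100uM IBMX, 25uM Ro-20-1724) added; 0.5hr RT; d2-cAMP and anti-cAMP-cryptate added; 1hr RT; 665/615 nm read.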

Sequence of Beta-2 adrenergic receptor (Homo sapiens) (P07550 whole entry, looked up): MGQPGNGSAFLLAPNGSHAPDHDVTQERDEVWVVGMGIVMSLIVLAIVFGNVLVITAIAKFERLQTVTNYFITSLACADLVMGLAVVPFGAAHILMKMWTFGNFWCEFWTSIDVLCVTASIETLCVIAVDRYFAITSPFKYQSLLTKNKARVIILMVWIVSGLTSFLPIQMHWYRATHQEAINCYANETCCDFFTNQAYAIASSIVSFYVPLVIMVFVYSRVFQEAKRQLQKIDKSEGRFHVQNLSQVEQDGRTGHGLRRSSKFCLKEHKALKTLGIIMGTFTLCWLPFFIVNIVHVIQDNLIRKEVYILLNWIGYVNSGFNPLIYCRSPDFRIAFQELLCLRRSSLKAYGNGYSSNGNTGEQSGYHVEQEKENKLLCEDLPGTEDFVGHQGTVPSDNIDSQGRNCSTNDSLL

| SMILES | Potency |
| --- | --- |
| CCCCCCCCCCCCOCC1CO1 (stereo not drawn) | inactive |
| CCC/C=C/C=O | inactive |
| CCCCC(CC)COC(C)=O (stereo not drawn) | inactive |
| CC/C=C\C/C=C\C/C=C\CCCCCCCC(=O)O | inactive |
| OCCNCCO | inactive |
| OC[C@H]1O[C@@H]2O[C@H]3[C@H](O)[C@@H](O)[C@@H](O[C@H]4[C@H](O)[C@@H](O)[C@@H](O[C@H]5[C@H](O)[C@@H](O)[C@@H](O[C@H]6[C@H](O)[C@@H](O)[C@@H](O[C@H]7[C@H](O)[C@@H](O)[C@@H](O[C@H]1[C@H](O)[C@H]2O)O[C@@H]7CO)O[C@@H]6CO)O[C@@H]5CO)O[C@@H]4CO)O[C@@H]3CO | inactive |
| O=c1[nH]cnc2[nH]ncc12 | inactive |
| O=C(O)c1ccc(C(=O)O)c(C(=O)O)c1 | inactive |
| CCN(CC)c1ccc(C(=O)c2ccccc2C(=O)O)c(O)c1 | inactive |
| Clc1ccc2c(c1)C(N1CCNCC1)=Nc1ccccc1O2 | inactive |
| C=CC(=O)NCOCCCC | inactive |
| N[C@@H](Cc1c[nH]c2ccc(O)cc12)C(=O)O | inactive |
| O=[N+]([O-])c1ccc2nc[nH]c2c1 | inactive |
| CN=C(NC#N)NCCSCc1nc[nH]c1C | inactive |
| O=C(O)c1ccccc1C(c1ccc(O)cc1)c1ccc(O)cc1 | inactive |
| CN(Cc1cnc2nc(N)nc(N)c2n1)c1ccc(C(=O)N[C@@H](CCC(=O)O)C(=O)O)cc1 | inactive |
| CCCCCCCCCCCCCC[P+](CCCC)(CCCC)CCCC | inactive |

| SMILES | Potency |
| --- | --- |
| CC1COc2ccccc2N1C(=O)C(Cl)Cl (stereo not drawn) | inactive |
| OC1CCCC1 | inactive |
| S=C(NC1CCCCC1)NC1CCCCC1 | inactive |
| CC(C)c1ccc(S(=O)(=O)O)cc1 | inactive |
| CC(C)CC(C)O (stereo not drawn) | inactive |
| C[N+](C)(C)CCO | inactive |
| OCC(CO)(CO)CO | inactive |
| CC1(C)O[C@@H]2C[C@H]3[C@@H]4C[C@H](F)C5=CC(=O)C=C[C@]5(C)[C@@]4(F)[C@@H](O)C[C@]3(C)[C@]2(C(=O)CO)O1 | inactive |
| CC(C)OC(=O)C(C)(C)Oc1ccc(C(=O)c2ccc(Cl)cc2)cc1 | inactive |
| CCCCCCCCCCCC(=O)N(C)CC(=O)O | inactive |
| O=C(COc1ccc(Cl)cc1)N1CCN(Cc2ccc3c(c2)OCO3)CC1 | inactive |
| CCC(=O)O[C@H]1[C@H](O[C@@H]2[C@@H](C)[C@H](O[C@H]3C[C@@](C)(OC)[C@@H](O)[C@H](C)O3)[C@@H](C)C(=O)O[C@H](CC)[C@@](C)(O)[C@H](O)[C@@H](C)C(=O)[C@H](C)C[C@@]2(C)O)O[C@H](C)C[C@@H]1N(C)C | inactive |
| O=C1OC2(c3ccccc31)c1cc(Br)c(O)c(Br)c1Oc1c2cc(Br)c(O)c1Br | 62 µM (active) and 62.8 µM (active) and 21.1 µM (active) |
| NCCNCCNCCNCCN | inactive |
| CC(=O)OC1CC(C)OC(C)O1 (stereo not drawn) | inactive |
| O=C1CC2(CCCC2)CC(=O)N1CCCCN1CCN(c2ncccn2)CC1 | inactive |

Molecular target: Beta-2 adrenergic receptor (Homo sapiens) (UniProt P07550)
Test: Adrenergic beta2 receptor (ADRB2) small molecule agonists, cell-based qHTS assay (AID 1963593);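 further: CHO cells stably overexpressing human ADRB2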
Details: CHO-ADRB2 cells, cAMP HTRF, 30 min; series mostly up to 92.4 µM
How it was run: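 CHO cells stably over-expressing ADRB2 were plated overnight at 37C, then dosed with compounds plus a stimulation mix containing 100uM IBMX and 25uM Ro-20-1724 for 0.5hr at room temperature. cAMP was measured by HTRF competition, 1hr.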

| SMILES | Potency |
| --- | --- |
| CCC/C=C/C=O | inactive |
| CCCCC(CC)COC(C)=O (stereo not drawn) | inactive |
| CC/C=C\C/C=C\C/C=C\CCCCCCCC(=O)O | inactive |
| OC[C@H]1O[C@@H]2O[C@H]3[C@H](O)[C@@H](O)[C@@H](O[C@H]4[C@H](O)[C@@H](O)[C@@H](O[C@H]5[C@H](O)[C@@H](O)[C@@H](O[C@H]6[C@H](O)[C@@H](O)[C@@H](O[C@H]7[C@H](O)[C@@H](O)[C@@H](O[C@H]1[C@H](O)[C@H]2O)O[C@@H]7CO)O[C@@H]6CO)O[C@@H]5CO)O[C@@H]4CO)O[C@@H]3CO | inactive |
| O=C1c2ccccc2CCc2ccccc21 | inactive |
| C=CC(=O)NCOCCCC | inactive |
| O=[N+]([O-])c1ccc2nc[nH]c2c1 | inactive |
| CN=C(NC#N)NCCSCc1nc[nH]c1C | inactive |
| CN(Cc1cnc2nc(N)nc(N)c2n1)c1ccc(C(=O)N[C@@H](CCC(=O)O)C(=O)O)cc1 | inactive |
| CCCCCCCCCCCCCC[P+](CCCC)(CCCC)CCCC | inactive |
| CC1COc2ccccc2N1C(=O)C(Cl)Cl (stereo not drawn) | inactive |
| OC1CCCC1 | inactive |
| S=C(NC1CCCCC1)NC1CCCCC1 | inactive |
| CC(C)c1ccc(S(=O)(=O)O)cc1 | inactive |
| CC(C)CC(C)O (stereo not drawn) | inactive |
| CC1(C)O[C@@H]2C[C@H]3[C@@H]4C[C@H](F)C5=CC(=O)C=C[C@]5(C)[C@@]4(F)[C@@H](O)C[C@]3(C)[C@]2(C(=O)CO)O1 | inactive |
| CCCCCCCCCCCC(=O)N(C)CC(=O)O | inactive |
| CCC(=O)O[C@H]1[C@H](O[C@@H]2[C@@H](C)[C@H](O[C@H]3C[C@@](C)(OC)[C@@H](O)[C@H](C)O3)[C@@H](C)C(=O)O[C@H](CC)[C@@](C)(O)[C@H](O)[C@@H](C)C(=O)[C@H](C)C[C@@]2(C)O)O[C@H](C)C[C@@H]1N(C)C | inactive |
| CC(=O)OC1CC(C)OC(C)O1 (stereo not drawn) | inactive |
| O=C1CC2(CCCC2)CC(=O)N1CCCCN1CCN(c2ncccn2)CC1 | inactive |
